Values joined by “and” are separate entries in the source; they are usually repeats but may differ in a detail not shown here. Equal entries are not always repeated. Results filed as inconclusive are left out. A number with no mark means an inactive call. The call rests on the fitted dose curve; in most records, active means well fitted cell-killing curve with a large enough effect in the repeat runs; inconclusive means weak or mixed curves; inactive means flat fitted curve, though single readings scatter.
Assay: qHTS assay for small molecule agonists of the antioxidant response element (ARE) signaling pathway measured by Nrf2-dependant transcriptional activity - cell viability counter screen (AID 720653)
Settings: ARE-bla HepG2 viability, CellTiter-Glo ATP luminescence, 16 h; hits give low values
Excerpt: National Center for Advancing Translational Sciences [NCATS] NIH Chemical Genomics Center [NCGC] U.S. Environmental Protection Agency [EPA] National Institutes of Environmental Health Sciences [NIEHS] National Toxicology Program [NTP] Assay Overview: Oxidative stress has been implicated in the pathogenesis of a variety of diseases ranging from cancer to neurodegeneration. The antioxidant response element (ARE) signaling pathway plays an important role in the amelioration of oxidative stress. The CellSensor ARE-bla HepG2 cell line (Invitrogen) can be used for analyzing the Nrf2/antioxidant response signaling pathway. Nrf2 (NF-E2-related factor 2) and Nrf1 are transcription factors that bind to AREs and activate these genes. The CellSensor ARE-bla HepG2 cell line contains a beta-lactamase reporter gene under control of the Antioxidant Response Element (ARE) stably integrated into HepG2 cells. The activation of the report gene under culture conditions can be detected by fluorescence intensity. The cytotoxicity of the compounds against the ARE-bla HepG2 cell line was quantified by measuring the intracellular ATP content.
Assay Protocol Summary: ARE-bla HepG2 cells were dispensed at 2,000 cells/5 ul/well in 1536-well black wall/clear bottom plates using a Multidrop Combi (ThermoFisher Scientific, Waltham, MA) dispenser. After the assay plates were incubated at 37C/5% CO2 for 5 hrs, 23 nL of compounds dissolved in DMSO, positive controls or DMSO only was transferred to the assay plate by a pintool work station (Kalypsys, San Diego, CA). The plates were incubated at 37C/5% CO2 for 16 hrs. After 1 uL of LiveBLAzer B/G FRET substrate was added using a Flying Reagent Dispenser (FRD) (Aurora Discovery, San Diego, CA), the assay plates were incubated at room temperature for 2 hrs. The fluorescence intensity was measured by an Envision (PerkinElmer, Shelton, CT) plate reader. Cell viability using CellTiter Glo viability assay (Promega, Madison, WI) was also measured by adding 4 ul/well of CellTiter-Glo reagent into the same assay plate using a FRD. After 30 min incubation at room temperature, the luminescence intensity in the plates was measured using a ViewLux (PerkinElmer) plate reader.
On the % scale 0 is the no-effect control and ±100 the full control effect.

Structure (SMILES)	max response
COc1ccc2nc(S(=O)Cc3ncc(C)c(OC)c3C)[nH]c2c1 (stereo unspecified)	1.66%
NC(=O)c1cnccn1	6.82% and 7.56%
CC(=O)Oc1ccccc1C(=O)O	-2.6% and -0.828% and 18.8%
O=c1[nH]cnc2[nH]ncc12	-4.44%
CNC[C@H](O)c1cccc(O)c1	-6.42%
NS(=O)(=O)c1cc2c(cc1Cl)NC=NS2(=O)=O	-14.4%
Cc1ccccc1C(OCCN(C)C)c1ccccc1 (stereo unspecified)	-8.13%
O=NN(CCCl)C(=O)NCCCl	-0.208%
C[C@]12CCC(=O)C=C1CC[C@@H]1[C@@H]2[C@@H](O)C[C@@]2(C)[C@H]1CC[C@]2(O)C(=O)CO	-2.33%
NC(N)=NC(=O)c1nc(Cl)c(N)nc1N	-15%
NC[C@H](O)c1ccc(O)c(O)c1	-7.71%
Cc1[nH]c(=O)c(C#N)cc1-c1ccncc1	11.3%
Cc1c(C)c2c(c(C)c1O)CCC(C)(COc1ccc(CC3SC(=O)NC3=O)cc1)O2 (stereo unspecified)	5.17%
CC(C)(Sc1ccc(CCN(CCCCC2CCCCC2)C(=O)NC2CCCCC2)cc1)C(=O)O	1.89%
O=C1CCC(N2C(=O)c3ccccc3C2=O)C(=O)N1 (stereo unspecified)	1.28%
CCCC(CCC)C(=O)O	-3.17% and -14.3% and -4.27%
